In PubChem BioAssay AID1835 (Johns Hopkins Ion Channel Center, 2009):
The campaign covered roughly 2,400 compounds. About 750 (31%) were called active.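 How the source made its calls: active means median signal gain over dofetilide-blocked control wells reaching their mean plus 3 SD, so readout 1 at least 0; inactive means the rest.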 The list shows a part of the results.

target: Voltage-gated inwardly rectifying potassium channel KCNH2 (Homo sapiens) (UniProt Q12809); assay: hERG protection against dofetilide inhibition, confirmation, cell-based, thallium flux, duplicate retest, dofetilide IC70 (AID 1835); settings: hERG cell line, FluxOR thallium flux, dofetilide-blocked; at 10 µM; hits give high values
Sequence (Q12809 whole entry, looked up): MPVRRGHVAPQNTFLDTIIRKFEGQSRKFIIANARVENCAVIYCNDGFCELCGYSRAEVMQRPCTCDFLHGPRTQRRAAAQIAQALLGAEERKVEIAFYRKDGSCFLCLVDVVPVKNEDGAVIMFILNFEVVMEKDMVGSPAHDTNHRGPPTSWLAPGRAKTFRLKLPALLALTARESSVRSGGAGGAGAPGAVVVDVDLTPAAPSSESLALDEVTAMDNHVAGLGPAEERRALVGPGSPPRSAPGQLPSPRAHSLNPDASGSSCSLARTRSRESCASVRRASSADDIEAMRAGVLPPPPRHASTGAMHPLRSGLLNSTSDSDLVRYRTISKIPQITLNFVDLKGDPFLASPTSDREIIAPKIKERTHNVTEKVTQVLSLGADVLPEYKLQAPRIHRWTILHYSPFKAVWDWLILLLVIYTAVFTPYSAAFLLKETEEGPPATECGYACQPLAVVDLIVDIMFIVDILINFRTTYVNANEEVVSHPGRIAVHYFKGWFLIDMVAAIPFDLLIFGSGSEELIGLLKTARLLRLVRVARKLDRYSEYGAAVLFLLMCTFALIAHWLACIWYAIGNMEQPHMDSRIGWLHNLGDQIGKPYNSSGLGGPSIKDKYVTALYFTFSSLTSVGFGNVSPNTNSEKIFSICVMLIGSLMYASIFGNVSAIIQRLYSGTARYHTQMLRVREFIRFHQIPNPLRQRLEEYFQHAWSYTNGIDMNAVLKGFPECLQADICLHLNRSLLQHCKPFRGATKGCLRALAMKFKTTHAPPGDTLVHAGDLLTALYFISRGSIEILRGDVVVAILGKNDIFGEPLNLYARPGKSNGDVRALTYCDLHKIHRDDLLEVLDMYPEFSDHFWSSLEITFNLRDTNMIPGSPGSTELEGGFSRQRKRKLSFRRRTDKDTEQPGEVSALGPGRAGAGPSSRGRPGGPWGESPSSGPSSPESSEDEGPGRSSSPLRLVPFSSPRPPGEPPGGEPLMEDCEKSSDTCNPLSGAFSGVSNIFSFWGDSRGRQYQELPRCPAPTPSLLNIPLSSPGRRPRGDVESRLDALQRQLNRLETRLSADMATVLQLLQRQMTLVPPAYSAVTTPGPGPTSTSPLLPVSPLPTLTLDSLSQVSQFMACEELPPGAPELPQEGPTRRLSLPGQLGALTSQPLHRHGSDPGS

Structure (SMILES) | activity increase over dofetilide control, less the hit threshold
COc1ccc(-c2csc(NC(=S)NC(=O)c3ccco3)n2)cc1 | 11% (active)
CCOc1ccc(NC(=O)CSc2nc3nc(C)cc(C)n3n2)cc1 | -8% (inactive)
Cc1nn(CCC#N)c2nc(-c3ccccc3)cc(C(F)(F)F)c12 | -11% (inactive)
Cc1cccc(NC(=O)CCNC(=O)c2ccco2)c1C | -13% (inactive)
COc1ccc(C(=O)NC2CC3CCCC(C2)N3Cc2ccccc2)cc1 (stereo not given) | -11% (inactive)
CCOc1ccc(N=Nc2cc(C(C)C)ccc2O)cc1 | -9% (inactive)
CC(C)(C)Cc1nnc(NC(=O)c2ccco2)s1 | -13% (inactive)
O=C1c2ccccc2C(=O)N1c1cccnc1 | -12% (inactive)
O=C(N/N=C/c1ccccn1)c1cc(-c2ccc(Br)cc2)nc2ccccc12 | -46% (inactive)
Cc1ccccc1CC(=O)NC1CCN(Cc2ccccc2)CC1 | -1% (inactive)
Cc1nn(C)c(C(=O)NC(=S)Nc2ccc([N+](=O)[O-])cc2)c1Cl | 18% (active)
O=C(CSc1cccc[n+]1[O-])C12CC3CC(CC(C3)C1)C2 | -11% (inactive)
O=C(/C=C/c1ccccc1)CC(=O)c1ccccc1O | 11% (active)
COc1ccc(/C=N/NC(=O)c2ccncc2)cc1CN1CCCc2ccccc21 | 3% (active)
O=C(NC(=S)Nc1ccccc1)c1cc(-c2ccccc2)nc2ccccc12 | 8% (active)
CCOc1ccccc1CNC(=O)CNC(=O)c1cccs1 | -24% (inactive)
Cc1[nH]n2c(=O)cc(C(C)C)nc2c1-c1ccccc1 | -6% (inactive)
C=CCN(CC=C)C(=S)NC(=O)c1ccc(OC)cc1 | 23% (active)

Structure (SMILES) | activity increase over dofetilide control, less the hit threshold
COc1cccc(/C=C2/C(=O)NN(c3ccc(C)c(C)c3)C2=O)c1 | -14% (inactive)
COc1ccc2c(c1)O[C@@H](c1cccc(C(F)(F)F)c1)[C@H](OC(=O)NCCc1ccc(OC)c(OC)c1)C2=O | 3% (active)
CSc1nc2c(c(=O)[nH]1)C(c1ccc(F)cc1)CC(=O)N2 (stereo not given) | 18% (active)
COC(=O)Cn1c(=NC(=O)c2sc3ccccc3c2Cl)sc2cc(S(N)(=O)=O)ccc21 | -2% (inactive)
O=C(NCc1cccs1)C1CCC(CNS(=O)(=O)c2cccs2)CC1 (stereo not given) | -16% (inactive)
CCOc1nc(-c2ccccc2)ccc1-c1noc(COC)n1 | -7% (inactive)
O=C(Nc1ccccc1C(=O)O)c1ccc(NC(=O)C2CC2)cc1 | -2% (inactive)
Cc1ccc(O)c(Sc2cc(C)ccc2O)c1 | -34% (inactive)
COc1cccc(N2CCN(CC(=O)NC(=O)NCc3ccco3)CC2)c1 | -9% (inactive)
COCCn1c(SCC(=O)Nc2cc(C)cc(C)c2)nc2ccccc2c1=O | -9% (inactive)
O=C(NC(=S)N1CCc2ccccc21)c1ccccc1Br | 92% (active)
COc1ccc(NC(=S)NC(=O)c2ccc(Br)o2)cc1 | 13% (active)
C/C(=N/NC(=S)Nc1cccc(C)c1)c1cccc([N+](=O)[O-])c1 | -1% (inactive)
CC(=O)c1c(NC(=O)c2ccccc2)[nH]c(-c2ccccc2)nc1=S | 24% (active)
O=c1c2ccc(Cl)cc2nc(-c2cccc(C(F)(F)F)c2)n1O | 94% (active)
COc1ccccc1C(=O)NNC(=O)C(=O)Nc1cccc(Cl)c1C | 100% (active)
C/C(=N\NC(=O)c1ccoc1C)c1cccc2ccccc12 | -13% (inactive)
